± gives the standard deviation.

This experiment deals with OVCAR-3-derived ovarian cancer stem-like cells (spheroids). In words: cell growth relative to untreated control; higher = more growth (less inhibition). The settings on record: 2.29 µM; 96 h. The gist of the method: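 After trypsin dissociation, OVCAR-3 spheroid-derived stem-like cells were placed in ultra-low attachment 96-well plates at 50,000 cells/mL in stem cell medium and preincubated for 24 h. Treatment at 2.29 uM followed for 96 h at 37°C, 5% CO2, with 4 replicate wells per compound. A 4 h TOX8 resazurin fluorescence read (ex 560/em 590 nm) gave viability, from which percent growth relative to untreated wells was derived after blank subtraction and Grubbs outlier removal.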
As to `CC(=O)OCc1c2ccccc2c(C)c2c1cc(F)c1ccccc12`, the cell growth came out at 85.4 ± 9.4%. The figure for `COC1CC(C)C(OC)c2cc(O)cc(c2O)NC(=O)/C(C)=C/C=C\C(C)C(OC(N)=O)/C(C)=C/C(C)C1OC` (stereo not drawn) is 29 ± 4.8%; for `CN(C)C[C@H]1CC[C@@H](CN(C)C)C1=O` it is 93.8 ± 21%. `COc1ccc(-c2cc(=O)c3c(O)cc(O)cc3o2)cc1OC` came in with a cell growth of 4.9 ± 3.4%. Turning to `CCc1cccc(C(C)C)c1NC(=O)/C(=N\NC(N)=O)C(C(=O)OC)c1cnc2ccccc2n1` (stereo not drawn), the cell growth turned out to be 71.4 ± 14%. The value for `S=C(Nc1ccccc1)N(/N=C/C=C/c1ccccc1)c1nnc(-c2ccccc2)c(-c2ccccc2)n1` was 132 ± 57%; that for `COc1cc(/C=C2\S/C(=N/Nc3nc(-c4ccc(Br)cc4)cs3)NC2=O)cc(OC)c1OC` was 91.9 ± 19%. The figure for `CC(=O)NC1C(OCc2ccccc2)OC(CO)C(O)C1OC(C)C(=O)NC(C(=O)NC(CCC(=O)NCCCCNc1c2ccccc2nc2cccc([N+](=O)[O-])c12)C(N)=O)C(C)C` (stereo not drawn) is 105 ± 21%; for `COc1ccc2cc(CN3CCC(C4CCN(Cc5ccc6cc(OC)ccc6c5)CC4)CC3)ccc2c1` it is 110 ± 24%; for `Nc1ccc(S(=O)(=O)Nc2cnc3c(Cl)cccc3n2)cc1` it is 100 ± 15%. The figure for `COc1ccc2nc(C)cc(NCCCCCCCCCNc3cc(C)nc4ccc(OC)cc34)c2c1` is 75.9 ± 37%. In turn, `Nc1ncnc2c1nc(Cl)n2[C@@H]1O[C@@H]2COP(=O)(O)O[C@H]2[C@H]1O` came in with a cell growth of 115 ± 43%. The figure for `CC(C)c1ccc2nc3ccc(C(=O)NCCN(C)C)cn3c(=O)c2c1` is 79.4 ± 21%; for `N#CCCN(c1ccc(C=O)cc1)S(=O)(=O)c1ccccc1` it is 116 ± 22%; for `CSc1ccc(NC(=O)CCl)cc1` it is 80.8 ± 14%. Molecule `CN1CCN(CCNc2ccc(CO)c3sc4ccccc4c(=O)c23)CC1` registered a cell growth of 49.7 ± 14%. The figure for `CCOC(=O)C1=C(C)NC(=S)NC1c1ccccc1` (stereo not drawn) is 103 ± 12%. For `CCN(CC)CCCC(C)Nc1ccnc(/C=C/c2ccc(Cl)cc2)c1` (stereo not drawn), the cell growth turned out to be 84.6 ± 25%. On to `CC1=CC(=C(c2ccc(N)cc2)c2ccc(N)cc2)C=CC1=N`, for which the cell growth was 50.4 ± 6.5%. The value for `CCCCCCCC/C=C\CCCCCCCC(=O)O` was 124 ± 36%; that for `O=C1C=C(NCCc2ccccc2)c2ccccc2C1=O` was 57.3 ± 10%; that for `Cc1cc(O)c(C(C)C)cc1C1(c2cc(C(C)C)c(O)cc2C)OC(=O)c2ccccc21` was 104 ± 32%. `CCCCOc1ccc(NC(N)=Nc2ccc(Cl)cc2)cc1` came in with a cell growth of 124 ± 20%.

The values above are taken from the supplement of paper PMC3484114.
